This is an account of results in PubChem BioAssay (NCI).

Where “and” joins values, the source holds several entries; their conditions need not be identical. Identical values can stand only once. Compounds without any hit were thinned out: in the full panel of roughly 83,000, 20% have a hit.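 Results are percent growth after 48 hours of single-concentration exposure. 100 means growth as in untreated cells, lower positive values show inhibition; negative values down to -100 show cell death.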 Calls of active or inactive are those of the source. Rule for the calls: active = growth percent below 10; inactive = the rest.

For this experiment, the system named is MDA-MB-468 breast. As to the kind of experiment: NCI-60 one-dose screen, 48 h (100 = growth as untreated, 0 = no growth, -100 = all killed). The settings on record: 10 µM unless noted.
Regarding `CCOC(=O)n1cc(C2=C(c3cn(C)c4ccccc34)COC2=O)c2ccccc21`, the growth was 29.5% (inactive). `COc1cc2nc(Cl)nc(Nc3cccc(C4=Nc5c(N)nc(N)nc5NC(c5ccc6c(c5)OCO6)C4)c3)c2cc1OC` (stereo not given): the growth is 81.7% (inactive).

Turning to `O=C(O)Cc1cccc(=O)c(O)c1C(=O)O`, the growth is 105% (inactive). Consider `C=CC(=O)Nc1cccc(-c2nc(SC)nc(NCCN3CCOCC3)c2C#N)c1`, for which the growth is 97.8% (inactive). In the case of `CC(C)[C@H]1CCC2=C3CC[C@]45OC(=O)[C@@]6(CCC(C)(C)C[C@H]64)CC[C@@]5(C)[C@]3(C)CC[C@@]21C` it was 76.4% [100 µM] (inactive); in that of `COc1cc(-c2nn(-c3ccc(NC(=O)Nc4ccc(Cl)c(Cl)c4)cc3)cc2-c2ccncc2)ccc1Cl`, 30.4% (inactive). As to `Oc1cc2ccccc2c(-c2c(O)c(O)cc3ccccc23)c1O`, the growth is 26.6% (inactive).

On to `C=C(C)Cn1c(SCC(=O)c2cccs2)nc2sc3c(c2c1=O)CCCC3`, for which the growth is 68.6% (inactive).

As to `COC(=O)C(Cc1ccccc1)NC(=O)c1ccc(NC(=O)c2[nH]c(C)c(Cl)c2Cl)c(OC(C)C)c1` (stereo not given), the growth was 96.8% (inactive). In the case of `N/C(=N\c1nc2ccccc2s1)NC(=O)Nc1ccccc1` it was 31.4% (inactive).

In the case of `COc1cccc(C2=NN3C(C2)c2ccccc2OC3c2ccc(/C=C3\SC(=O)NC3=O)cc2)c1` (stereo not given), the growth is 102% (inactive). For `CC(C)(C)c1cc(C(=O)Nc2cc3ccccc3cc2C(=O)NCCN)cc(C(C)(C)C)c1`, the growth was -87.6% (active). In the case of `CSc1ccc(SC2c3ccc(C)cc3Oc3nc(N)c(C#N)c(N)c32)cc1` (stereo not given) it was -75.8% (active). In the case of `Fc1ccc(Nc2ccc3cc(OCCCN4CCOCC4)ccc3n2)cc1F` it was 52.8% (inactive); in that of `COc1ccc(/C=C/C(=O)NCC(C)O)cc1` (stereo not given), 94.2% (inactive).

In the case of `CCCCSc1cc(C)nc(N)n1`, the growth was 95.8% (inactive). In the case of `CCCCCCNC(=O)Oc1ccc(/C(=C(/CC)Cc2ccccc2)c2ccc(OCCN3CCCCC3)cc2)cc1` it was 86.3% (inactive); in that of `COC(=O)[C@H](Cc1cn(C)cn1)NC(=O)[C@H](CC(=O)OCc1ccccc1)NC(=O)Nc1cc(C(F)(F)F)cc(C(F)(F)F)c1`, -74.2% [100 µM] (active); in that of `Cc1cc(C)c(C(=O)c2cccs2)c(C)c1`, 105% (inactive).

`CCNC(=O)c1[nH]cc(-c2ccccc2)c1-c1cc(OC)c2c(c1OC)OCO2`: the growth is 104% (inactive). In the case of `COCc1cc2c(cc1Br)OCO2` it was 110% (inactive).

For the compound `Clc1cccc(Cl)c1CSc1nc2ccccc2n2cccc12`, the growth is 18.9% (inactive). Turning to `Cc1[nH]n(C(N)=S)c(=O)c1N=Nc1ccc(F)c(Cl)c1`, the growth was 154% (inactive). With `CCCn1c2cc(OCc3cn(-c4ccc(Cl)cc4)nn3)ccc2c2ccnc(C)c21`, the growth was 38.9% (inactive). Consider `CCNC(=O)Oc1ccc(/C(=C(/CC)Cc2ccccc2)c2ccc(OCCN3CCCC3)cc2)cc1`, for which the growth is 87.5% (inactive).

With `CCCCC1=c2c([nH]c3ccc(OC)cc23)=NC2C=CC=NC12` (stereo not given), the growth is -23.5% (active). In the case of `C#CCOC(=O)/C=C/c1cn(-c2ccccc2)nc1-c1ccc(OC)cc1` it was 101% (inactive).

`CC(=O)Nc1ccc(-n2cnc3cc(-c4ccc(OCCN5CCCCC5)cc4)ccc32)cc1`: the growth was 115% (inactive). In the case of `COC(=O)Nc1nc2ccc(C(=O)c3cccs3)cc2[nH]1`, the growth was 5.96% (active).

Regarding `CCN1C(=O)N(CC)C2C1NN=c1s/c(=C3\C(=O)N(CC(C)C)c4ccccc43)c(=O)n12` (stereo not given), the growth is 6% (active). In the case of `Nc1c(C(=O)Nc2ccccc2)sc2nc3c(cc12)CCCCCC3` it was -25% (active). In the case of `Cc1cc(Nc2ccc(Cl)c(Cl)c2)nc(N)n1` it was 54.5% (inactive); in that of `N=C1CC(=O)NN1C(=O)CSc1nc2sc3c(c2c(=O)n1-c1ccc(Cl)cc1)CCCC3`, 106% (inactive).

Take `O=Nc1ccccc1N=O`: the growth is 91.7% (inactive). For `C/C(=C\CCc1ccoc1)CC/C=C(\C)CCCN1CCC(CO)CC1`, the growth was 14.5% (inactive). In the case of `CCCCCn1sc(=O)n(Cc2ccc(CNC(=O)C(C)c3ccc(CC(C)C)cc3)cc2)c1=O` (stereo not given) it was 106% (inactive) and -81% (active); in that of `NS(=O)(=O)c1nnc(/N=C/c2c(O)[nH]c3ccccc23)s1`, 109% (inactive); in that of `COc1cc(OCc2cccc(-c3ccc(C(O)c4nccs4)cc3)c2C)cc(OC)c1CNCCNC(C)=O` (stereo not given), 92.1% (inactive). With `COc1ccc(NC(=O)c2sc3nc(C)c(C(O)c4ccccc4)cc3c2N)cc1` (stereo not given), the growth was 14.1% (inactive).

`Cc1ccc(-n2nc3n(/c2=N\C(=O)NS(=O)(=O)c2ccc(C)cc2)CCN3C2=NCCN2)cc1`: the growth was 114% (inactive).
